Data reported in PubChem BioAssay (NCI).
This is part of a sample that, as a whole, favours compounds with a hit. Of some 79,000 tested, about 15% had one in any assay. Active and inactive are the calls of the source. Cut-off read from the data, not from the text of the source: active = growth inhibition above about 70%; inactive = the rest.

How the values were obtained:
[1] = NCI Yeast Anticancer Drug Screen. Data for the rad50 strain (AID 155);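 note: 0% = growth of vehicle-only cultures of the same strain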; conditions: S. cerevisiae rad50 strain growth inhibition, active compounds read high; at 50.0 µM unless noted
In short: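 Cells are treated with compound, grown, and their growth is then scored against vehicle-only cultures of the same repair-deficient yeast strain.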

[2] = NCI Yeast Anticancer Drug Screen. Data for the mec2-1 strain (AID 157); conditions: S. cerevisiae mec2-1 strain, active compounds read high; at 50.0 µM unless noted
In short: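 Each compound was tested on mec2-1 yeast, a strain altered in DNA damage repair or cell cycle control. Growth inhibition is reported relative to vehicle.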

[3] = NCI Yeast Anticancer Drug Screen. Data for the sgs1 mgt1 strain (AID 161);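 note: 0% = growth of cultures given vehicle only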; conditions: S. cerevisiae sgs1 mgt1 strain, active compounds read high; at 50.0 µM unless noted
In short: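 Read-out: growth inhibition vs vehicle controls. Cells: mutant yeast strain deficient in DNA damage repair.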

[4] = NCI Yeast Anticancer Drug Screen. Data for the cln2 rad14 strain (AID 165);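 note: 0% = growth equal to vehicle treated cultures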; conditions: S. cerevisiae cln2 rad14 strain, active compounds read high; at 50.0 µM unless noted
In short: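 Test compounds were added to cln2 rad14 yeast cultures; inhibition of growth was then determined by comparison with vehicle treatment.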

[5] = NCI Yeast Anticancer Drug Screen. Data for the bub3 strain (AID 167); conditions: S. cerevisiae bub3 mutant strain, active compounds read high; at 50.0 µM unless noted
In short: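 Part of a panel of yeast mutants defective in DNA damage repair or cell cycle regulation. Each strain is grown with compound, and inhibition is calculated relative to solvent-treated cultures.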

[6] = NCI Yeast Anticancer Drug Screen. Data for the mlh1 rad18 strain (AID 175); conditions: S. cerevisiae mlh1 rad18 strain growth inhibition, active compounds read high; at 50.0 µM unless noted
In short: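 Inhibition values reflect reduced growth of mutant yeast versus vehicle-treated controls following compound exposure; the mutations affect DNA damage repair.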

Measured: growth inhibition

CC(/C=C/C(=O)c1sc(-n2nc(-c3ccccc3)cc2-c2ccccc2)nc1C)=C\c1ccccc1
inactive: [1] 21.9% | [2] 5.25% | [3] 25.9% | [4] 8.85% | [5] 44.8% | [6] 20.7%

O=C(O)/C(Cc1cn[nH]n1)=N\O
inactive: [1] -20.3% | [2] -29.9% | [3] -51.7% | [4] -77% | [5] -39.4% | [6] -32%

COc1cc(CNc2nc3ccc(C(F)(F)F)cc3nc2-c2ccccc2)cc(OC)c1OC
inactive: [1] -14.3% | [2] -3.05% | [3] -28.4% | [4] -10.2% | [5] 2.25% | [6] -4.55%

CN1C(=O)n2c(nc3ccccc32)C(Cl)(Cl)C1=O
inactive: [1] 13.8% | [2] 10.3% | [3] 3.25% | [4] 20.4% | [5] 34.7% | [6] 42%

N#Cc1c(-c2ccccc2Cl)c(-c2ccccc2Cl)nn(CCO)c1=O
inactive: [1] 16.9% | [2] 7.2% | [3] 13.4% | [4] 9.35% | [5] 10.2% | [6] 27.5%

CC(O)c1cccc(NC(=O)NC2CCCCC2)c1 (centres undefined)
inactive: [1] -2.55% | [2] 28.1% | [3] 10.8% | [4] -6.1% | [5] 29.4% | [6] 27.8%

O=C(O)C1CC1c1ccc2c(c1)OCO2 (centres undefined)
inactive: [1] -11.8% | [2] -10.4% | [3] 7.2% | [4] -34% | [5] -33.9% | [6] 1.35%

N=C(N)SCc1ccc(Oc2ccc(CSC(=N)N)cc2)cc1
inactive: [1] 0.4% | [2] 1.45% | [3] -4.5% | [4] 0.5% | [5] -2.4% | [6] 15.3%

COC(=O)/C(=C(\C)NC(C)=O)c1c(C(=O)OC)[nH]c2ccccc12
inactive: [1] -6.85% | [2] -12.5% | [3] -9.15% | [4] 4.15% | [5] -3% | [6] -111%

CC(C)(C)[Si](C)(C)OCC1OC(n2cnc3c(=O)[nH]cnc32)CC1O (centres undefined)
inactive: [1] 0.35% | [2] 6.2% | [3] 3.2% | [4] 8% | [5] 44% | [6] -7.85%

Cc1ccc(N2C(=O)CC(N3CCCCC3)C2=O)cc1 (centres undefined)
active: [6] 80.2%
inactive: [1] 29.1% | [2] 37.7% | [3] 68.2% | [4] 13.2% | [5] -2.05%

O=c1[nH]c2cc(Cl)c([N+](=O)[O-])cc2o1
inactive: [1] 12.1% | [2] -0.5% | [3] -0.5% | [4] -18.1% | [5] -14.9% | [6] 16.7%

CC(=O)NCCc1ccccc1
inactive: [1] -18.2% | [2] 20.9% | [3] 3.2% | [4] -19.3% | [5] 10% | [6] -0.1%

O=C(NO)Nc1ccccc1Cl
inactive: [1] 6.45% | [2] 9.45% | [3] 10.5% | [4] -1.65% | [5] -4.25% | [6] 8.9%

CC(O[Si](C)(C)C)C1C=CC(C)n2c(=O)n(-c3ccccc3)c(=O)n21 (centres undefined)
inactive: [1] 4.65% | [2] -26.6% | [3] -34.3% | [4] -7.6% | [5] -55.6% | [6] -18.2%

CC(=O)C(C)(CC#N)C(CC=O)CCC#N (centres undefined)
inactive: [1] 15.9% | [2] 4.7% | [3] 10.2% | [4] -1.45% | [5] 14% | [6] -1%

C1CN(C23OC4(N5CCOCC5)C5C6CC(C7C6C4C72)C53)CCO1 (centres undefined)
inactive: [1] -18.9% | [2] -3% | [3] -3.9% | [4] -43.1% | [5] -0.05% | [6] -11.2%

COc1ccc(/C=C2\CN(CCCC(=O)O)C(=O)C2=O)cc1
inactive: [1] 3.6% | [2] -7.5% | [3] 0% | [4] -6.45% | [5] 4.1% | [6] -16.7%

O=C(O)Cc1ccc(O)cc1
inactive: [1] 6.25% | [2] -25.6% | [3] 8.6% | [4] 8.45% | [5] -11.7% | [6] 1.75%

O=C1NC(=S)N/C1=C\c1ccc(Cl)cc1
inactive: [1] -5.75% | [2] -4.8% | [3] 15% | [4] -5.9% | [5] -9.3% | [6] -39.7%

O=C(/C=C/c1ccc(-c2ccccc2)cc1)c1ccccc1
inactive: [1] -16.7% | [2] -24.8% | [3] 7.75% | [4] -3.3% | [5] -20.6% | [6] -17.6%

Cn1c(=O)c2nc(SCC(=O)O)n(C)c2n(C)c1=O
inactive: [1] 3.6% | [2] 6.2% | [3] 7.4% | [4] -10.1% | [5] 5.35% | [6] 3.2%

CN1CC(c2ccccc2)C(O)(C2(c3ccccc3)CN(C)CC(c3ccccc3)C2=O)C(c2ccccc2)C1 (centres undefined)
inactive: [1] 5.7% | [2] 7.25% | [3] -30.4% | [4] -6.7% | [5] -17.4% | [6] -7.65%

NC(N)=NS(=O)(=O)c1ccc(NCc2c3ccccc3nc3ccccc23)cc1
inactive: [1] 41.2% | [2] 26.9% | [3] 38.4% | [4] 6.75% | [5] 46.5% | [6] 38.1%

N#C/C(=C\c1ccccc1)c1cccc(F)c1
inactive: [1] 28.9% | [2] 24.6% | [3] 18.2% | [4] -4.05% | [5] 15.7% | [6] 11.4%

CO[C@@H]1C2=CC=CC=C[C@H]2n2c(=O)n(-c3ccccc3)c(=O)n21
inactive: [1] -10.2% | [2] 18.6% | [3] 18.4% | [4] -14.4% | [5] -1.15% | [6] 13.2%

Cc1nc2ncnc(N)c2[nH]1
inactive: [1] 3.55% | [2] -11% | [3] -12.5% | [4] -28.7% | [5] 11.2% | [6] -5.95%

NC(=S)N/N=C/c1ccc(N)cn1
inactive: [1] -4.2% | [2] 17% | [3] -0.5% | [4] 0.25% | [5] 8.15% | [6] -8.8%

CCCn1/c(=N\N=O)sc2ccccc21
inactive: [1] -0.45% | [2] 2.9% | [3] -5.5% | [4] -29.6% | [5] -23.1% | [6] 7%

CC[N+](C)(CC)CCNC(=O)C(c1ccccc1)c1ccccc1
inactive: [1] 45.6% | [2] -1.45% | [3] 21.1% | [4] 0.5% | [5] 6.65% | [6] 16.2%

CNC(=O)N(C)Cc1ccccc1
inactive: [1] 12.7% | [2] -12.8% | [3] 2.75% | [4] -98.7% | [5] -13.6% | [6] -11.2%

CN(C)C(=S)Oc1ccc(-c2c(-c3ccccc3)oc3ccc4ccccc4c23)cc1
inactive: [1] 28.2% | [2] -4.05% | [3] 7.95% | [4] 10.8% | [5] -0.1% | [6] 9.4%

CC(C)c1cc(C(C)C)c(S(=O)(=O)N/N=C2\C=CCC(C)(C)C2)c(C(C)C)c1
inactive: [1] 41.1% | [2] 5.05% | [3] 24.1% | [4] -47.4% | [5] -4.7% | [6] 18.9%

CCC(=O)Nc1ccccc1Cl
inactive: [1] 3.6% | [2] -1.1% | [3] -15.4% | [4] -42.6% | [5] -1.95% | [6] 4.95%

O=C1N(Cc2ccccc2)CCN1Cc1ccccc1
inactive: [1] -37.1% | [2] -24.6% | [3] -11.7% | [4] 20.2% | [5] 0.6% | [6] -22.9%

COC1=C2C[C@H](C)C[C@H](OC)[C@H](O)[C@@H](C)/C=C(\C)[C@H](OC(N)=O)[C@H](OC)/C=C\C=C(/C)C(=O)NC(=C(/C=N/N3CCN(C)CC3)C1=O)C2=O
inactive: [1] 7.15% | [2] 0.05% | [3] -7.8% | [4] -8.75% | [5] 2.75% | [6] 18.8%

CC1=C(C(=O)CC(=O)C(=O)Nc2ccc(Cl)cc2C)Sc2ccccc2N1
inactive: [1] -4.7% | [2] 3.25% | [3] -26.6% | [4] 9.35% | [5] 6.7% | [6] -22.6%

CC(C)CCO/N=C(\N)N=C(N)N
inactive: [1] -17.4% | [2] -5.8% | [3] 14.3% | [4] 2.7% | [5] -1.75% | [6] -1.9%

OC1(C2(O)CCCC2)CCCC1
inactive: [1] 14.1% | [2] 8.4% | [3] 22% | [4] 6.75% | [5] 18% | [6] 12.8%
